The values that follow come from PubChem BioAssay (NCI).

A short description of assay [1]: NCI Yeast Anticancer Drug Screen. Data for the rad50 strain (AID 155).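 Further: 0% = growth of vehicle-only cultures of the same strain.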 The note with it: S. cerevisiae rad50 strain growth inhibition, stronger effect = higher value. In short, it runs like this: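 Growth of the mutant yeast was measured after compound exposure and referenced to vehicle-treated cultures.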
Assay [2] can be described thus: NCI Yeast Anticancer Drug Screen. Data for the mec2-1 strain (AID 157). The note with it: S. cerevisiae mec2-1 strain, stronger effect = higher value. Put shortly: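 Test agents were screened against the mec2-1 yeast strain, with defined DNA repair or cell cycle alteration. Growth was scored as inhibition against vehicle-only controls.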
Assay [3] can be described thus: NCI Yeast Anticancer Drug Screen. Data for the sgs1 mgt1 strain (AID 161).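 Further: 0% = growth of cultures given vehicle only.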 The note with it: S. cerevisiae sgs1 mgt1 strain, stronger effect = higher value. Put shortly: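 Inhibition of yeast growth, normalised to vehicle-treated controls, is reported for a strain bearing genetic alterations in DNA damage repair.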
Assay [4] can be described thus: NCI Yeast Anticancer Drug Screen. Data for the cln2 rad14 strain (AID 165).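 Further: 0% = growth equal to vehicle treated cultures.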 The note with it: S. cerevisiae cln2 rad14 strain, stronger effect = higher value. Put shortly:
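Growth of compound-exposed yeast (cln2 rad14 genotype) measured and expressed as inhibition relative to vehicle.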

A short description of assay [5]: NCI Yeast Anticancer Drug Screen. Data for the bub3 strain (AID 167). The following applies: S. cerevisiae bub3 mutant strain, stronger effect = higher value. Put shortly:
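Whole-cell yeast assay. The mutant strain was incubated with compounds, and growth inhibition was determined by comparison with vehicle-treated cells.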

Assay [6] is described as follows: NCI Yeast Anticancer Drug Screen. Data for the mlh1 rad18 strain (AID 175). The note with it: S. cerevisiae mlh1 rad18 strain growth inhibition, stronger effect = higher value. Put shortly: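 In this whole-cell yeast screen, a strain with altered DNA damage repair is challenged with compound, and its growth is measured against matched vehicle-treated controls.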
Where [7] appears, read: at 5.0 µM (retest, dose inferred, filed as 0.5).
The mark [8] stands for this setting: at 50.0 µM (retest, dose inferred, filed as 5.0).

About 79,000 compounds went through this panel and 15% of them were active in at least one assay; those are over-represented in the sample as a whole. Unmarked numbers belong to inactive results. Active and inactive are the calls of the source. No stated cut-off is given here; in the data, active means growth inhibition above about 70%; inactive means the rest.

In the case of `CC(=O)Oc1cc2c(cc1OC(C)=O)OCC(c1ccc(C)cc1)C2` (configuration not stated), the growth inhibition in assay [1] (setting [7]) was 8%; in assay [1] (setting [8]), 65%; in assay [1] (at 50.0 µM), 53.1%; in assay [2] (setting [7]) it was 8%; in assay [2] (setting [8]), 49%; in assay [2] (at 50.0 µM), 57.9%. In addition, the growth inhibition in assay [3] (setting [7]) was 4%; in assay [3] (setting [8]) it was 61%; in assay [3] (at 50.0 µM), 32.1%; in assay [4] (setting [7]), 2%; in assay [4] (setting [8]), 72% (active); in assay [4] (at 50.0 µM) it was 64%. Also, the growth inhibition in assay [5] (setting [7]) is 8%; in assay [5] (setting [8]) it was 87% (active); in assay [5] (at 50.0 µM) it was 73.7% (active); in assay [6] (setting [7]), 0%; in assay [6] (setting [8]), 64%; in assay [6] (at 50.0 µM), 75.8% (active).

Turning to `CC1=C(C(=O)Nc2ccccc2C)C(c2ccc(Cl)c(Cl)c2)C(C(=O)Nc2ccccc2C)=C(C)N1`, the growth inhibition in assay [1] (setting [7]) was 5%; in assay [1] (setting [8]), 5%; in assay [1] (at 50.0 µM) it was 84% (active); in assay [2] (setting [7]) it was 2%; in assay [2] (setting [8]), 2%; in assay [2] (at 50.0 µM) it was 76.3% (active). Further, the growth inhibition is -5% in assay [3] (setting [7]); -5% in assay [3] (setting [8]); 79.4% (active) in assay [3] (at 50.0 µM); 8% in assay [4] (setting [7]); 8% in assay [4] (setting [8]); 78.5% (active) in assay [4] (at 50.0 µM). Besides, the growth inhibition in assay [5] (setting [7]) is -19%; in assay [5] (setting [8]) it was -19%; in assay [5] (at 50.0 µM), 82% (active); in assay [6] (setting [7]), 8%; in assay [6] (setting [8]) it was 8%; in assay [6] (at 50.0 µM) it was 77.1% (active).

In the case of `O=S1(=O)CS(=O)(=O)OCCCO1`, the growth inhibition in assay [1] (setting [7]) is 10%; in assay [1] (setting [8]), 10%; in assay [1] (at 50.0 µM), -15.7%; in assay [2] (setting [7]), 8%; in assay [2] (setting [8]), 8%; in assay [2] (at 50.0 µM), -32.8%. The growth inhibition is 7% in assay [3] (setting [7]); 15% in assay [3] (setting [8]); -23.4% in assay [3] (at 50.0 µM); 12% in assay [4] (setting [7]); 9% in assay [4] (setting [8]); -9.45% in assay [4] (at 50.0 µM). Further, the growth inhibition in assay [5] (setting [7]) is 7%; in assay [5] (setting [8]), 7%; in assay [5] (at 50.0 µM), -30.1%; in assay [6] (setting [7]), 11%; in assay [6] (setting [8]), 16%; in assay [6] (at 50.0 µM), -59.5%.

On to `Oc1ccccc1/C=N/NC(=S)NC12CC3CC(CC(C3)C1)C2`, for which the growth inhibition in assay [1] (setting [7]) is 7%; in assay [1] (setting [8]), 19%; in assay [1] (at 50.0 µM) it was 81.3% (active); in assay [2] (setting [7]), 14%; in assay [2] (setting [8]), 11%; in assay [2] (at 50.0 µM) it was 29.6%. In addition, the growth inhibition in assay [3] (setting [7]) is 27%; in assay [3] (setting [8]) it was 19%; in assay [3] (at 50.0 µM) it was 64.4%; in assay [4] (setting [7]), -38%; in assay [4] (setting [8]) it was 20%; in assay [4] (at 50.0 µM), 31.1%. For the same molecule, the growth inhibition is 21% in assay [5] (setting [7]); 21% in assay [5] (setting [8]); 42.8% in assay [5] (at 50.0 µM); 10% in assay [6] (setting [7]); 41% in assay [6] (setting [8]); 85.9% (active) in assay [6] (at 50.0 µM).

With `COC(=O)c1[nH]c(=O)c(C#N)c(C(=O)OC)c1C(=O)c1ccc2ccccc2c1`, the growth inhibition in assay [1] (setting [7]) was -1%; in assay [1] (setting [8]), 31%; in assay [1] (at 50.0 µM), 80.8% (active); in assay [2] (setting [7]), -2%; in assay [2] (setting [8]) it was 20%; in assay [2] (at 50.0 µM) it was 10.9%. For the same molecule, the growth inhibition was -1% in assay [3] (setting [7]); 25% in assay [3] (setting [8]); 67.6% in assay [3] (at 50.0 µM); 7% in assay [4] (setting [7]); 32% in assay [4] (setting [8]); 20.3% in assay [4] (at 50.0 µM). For the same molecule, the growth inhibition in assay [5] (setting [7]) is 7%; in assay [5] (setting [8]) it was 41%; in assay [5] (at 50.0 µM) it was 24.6%; in assay [6] (setting [7]), 12%; in assay [6] (setting [8]), 44%; in assay [6] (at 50.0 µM), 80.8% (active).

With `COC(OC)(c1ccccc1)C(I)I`, the growth inhibition is 100% (active) in assay [1] (setting [7]); 100% (active) in assay [1] (setting [8]); 99% (active) in assay [1] (at 50.0 µM); 100% (active) in assay [2] (setting [7]); 100% (active) in assay [2] (setting [8]); 99.4% (active) in assay [2] (at 50.0 µM). Moreover, the growth inhibition was 100% (active) in assay [3] (setting [7]); 100% (active) in assay [3] (setting [8]); 99.3% (active) in assay [3] (at 50.0 µM); 100% (active) in assay [4] (setting [7]); 99% (active) in assay [4] (setting [8]); 99.5% (active) in assay [4] (at 50.0 µM). The growth inhibition in assay [5] (setting [7]) is 100% (active); in assay [5] (setting [8]), 100% (active); in assay [5] (at 50.0 µM), 99.3% (active); in assay [6] (setting [7]) it was 100% (active); in assay [6] (setting [8]), 99% (active); in assay [6] (at 50.0 µM), 99.5% (active).

On to `CN(C)CCC(=O)C(=Cc1cc(Cl)cc(Cl)c1)C(=O)CCN(C)C`, for which the growth inhibition in assay [1] (setting [7]) was 2%; in assay [1] (setting [8]), 98% (active); in assay [1] (at 50.0 µM), 96.3% (active); in assay [2] (setting [7]), -19%; in assay [2] (setting [8]) it was 99% (active); in assay [2] (at 50.0 µM) it was 99% (active). In addition, the growth inhibition in assay [3] (setting [7]) is 12%; in assay [3] (setting [8]) it was 99% (active); in assay [3] (at 50.0 µM), 85.2% (active); in assay [4] (setting [7]), 0%; in assay [4] (setting [8]), 98% (active); in assay [4] (at 50.0 µM), 40.6%. In addition, the growth inhibition is -8% in assay [5] (setting [7]); 98% (active) in assay [5] (setting [8]); 97.8% (active) in assay [5] (at 50.0 µM); -4% in assay [6] (setting [7]); 97% (active) in assay [6] (setting [8]); 97.5% (active) in assay [6] (at 50.0 µM).

Take `O=C1SCCN1/N=C/c1ccc([N+](=O)[O-])o1`: the growth inhibition in assay [1] (setting [7]) is 30%; in assay [1] (setting [8]), 85% (active); in assay [1] (at 50.0 µM) it was 85.8% (active); in assay [2] (setting [7]) it was 13%; in assay [2] (setting [8]) it was 82% (active); in assay [2] (at 50.0 µM) it was 65.3%. Also, the growth inhibition was 34% in assay [3] (setting [7]); 92% (active) in assay [3] (setting [8]); 93.3% (active) in assay [3] (at 50.0 µM); 2% in assay [4] (setting [7]); 68% in assay [4] (setting [8]); 50.7% in assay [4] (at 50.0 µM). Moreover, the growth inhibition in assay [5] (setting [7]) is 10%; in assay [5] (setting [8]), 80% (active); in assay [5] (at 50.0 µM), 64.6%; in assay [6] (setting [7]), 51%; in assay [6] (setting [8]), 94% (active); in assay [6] (at 50.0 µM), 92% (active).

In the case of `CCOC(=O)/C=C(\C)OCC`, the growth inhibition is -5% in assay [1] (setting [7]); 25% in assay [1] (setting [8]); 16.3% in assay [1] (at 50.0 µM); -3% in assay [2] (setting [7]); 2% in assay [2] (setting [8]); 6.1% in assay [2] (at 50.0 µM). The growth inhibition is -4% in assay [3] (setting [7]); 3% in assay [3] (setting [8]); 7.25% in assay [3] (at 50.0 µM); -1% in assay [4] (setting [7]); 4% in assay [4] (setting [8]); 76% (active) in assay [4] (at 50.0 µM). For the same molecule, the growth inhibition is -5% in assay [5] (setting [7]); -4% in assay [5] (setting [8]); 38.9% in assay [5] (at 50.0 µM); -5% in assay [6] (setting [7]); 7% in assay [6] (setting [8]); 10.4% in assay [6] (at 50.0 µM).
